MCF10A rereplic: induces DNA re-replication in MCF 10a normal breast cells; MCF 10A DNA re-replication, Hoechst nuclear intensity, 48 h; Potency, µM (titrated, usually from 46.1 µM), actives largely listed as activators; 350,000 tested, 2.9% active; AID 624296; further: nearly all actives have a fitted effect of over 50% in size
KB-V1 cytotox: kills drug-selected multidrug resistant KB-V1 cells | KB-V1 MDR cells viability, CellTiter-Glo, 72 h | Potency, µM (series often up to 46.1 µM), most hits filed as cytotoxic | 400,000 tested, 3.4% active; further: nearly all actives have a fitted effect of over 60% in size
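Cytotoxicity via CellTiter-Glo luminescence after 72 h compound exposure at 37 degrees C. Cells: drug-selected KB-V1 line, DMEM phenol-red free plus 10% FBS. Compounds tested at multiple concentrations; normalized data fitted to concentration-effect curves.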
PTAP TSG101 blk: blocks PTAP/TSG101 interaction to inhibit HIV-1 budding; AID 493005; Q99816; 340,000 tested, under 10 active; Fluorescence polarization, FITC-PTAP peptide / Tsg101 binding; Potency, µM (top dose mostly 115 µM), most hits filed as inhibitors; active means well fitted inhibition curve with a large enough effect in the main read-out, with a control signal flat, not every such curve was filed as active; inconclusive means small, poorly fitted or top-dose-only effect, or effect the other way, or a change in a side signal; inactive means no such curve, though single readings can be large or run the other way
Target sequence (Q99816 whole entry, looked up): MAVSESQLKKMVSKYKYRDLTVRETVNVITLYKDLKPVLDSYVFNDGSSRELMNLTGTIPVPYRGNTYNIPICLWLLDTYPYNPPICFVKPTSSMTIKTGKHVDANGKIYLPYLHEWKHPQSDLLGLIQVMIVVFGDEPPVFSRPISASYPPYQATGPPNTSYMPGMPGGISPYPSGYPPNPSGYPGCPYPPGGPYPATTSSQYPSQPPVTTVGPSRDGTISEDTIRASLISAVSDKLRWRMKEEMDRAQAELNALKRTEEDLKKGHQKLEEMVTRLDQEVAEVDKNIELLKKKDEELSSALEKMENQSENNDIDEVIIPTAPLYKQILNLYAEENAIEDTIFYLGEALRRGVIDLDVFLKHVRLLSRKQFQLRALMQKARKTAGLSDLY
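Steps: Tsg101 binding domain dispensed (10 uM final), compounds pinned in DMSO, FITC-labeled PTAP-motif peptide added (50 nM final); after 20 min binding at room temperature, polarization measured.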
SW480 rerep: inducers of DNA re-replication in SW480 colon cancer cells. AID 624297. SW480 DNA re-replication, Hoechst DNA content imaging, 48 h. 340,000 tested, 1.8% active. Potency, µM (doses to about 46.1 µM), hits mostly activators; further: nearly all actives have a fitted effect of over 55% in size
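SW480 cells exposed to compounds for 48 hr at 37 C, 5% CO2, then Hoechst-stained 40 min. Nuclear DNA content imaged by fluorescence scanning (405 nm excitation, 500-530 nm emission); re-replication scored as increased high-intensity nuclei.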
PINK1 modulator: PINK1 expression modulation; 410,000 tested, 0.2% active; Potency, µM (highest dose often 76.6 µM), actives largely listed as activators; PINK1 immunofluorescence, high-content cytometry, 24 h; AID 624263; active means well fitted activation curve with a large enough effect; inconclusive means small, poorly fitted or top-dose-only effect; cell line not stated here; further: nearly all actives have a fitted effect of over 65% in size
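PINK1 protein, normally rapidly degraded, was detected by immunofluorescence after 24 hour compound treatment of a stable cell line. Titration data (5 concentrations) came from laser-scanning cytometry, with CCCP-treated wells as controls.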
KB-3-1 cytotox: kills parental KB-3-1 adenocarcinoma cells; KB-3-1 viability, CellTiter-Glo ATP luminescence, 72 h; Potency, µM (highest dose often 46.1 µM), usual class: cytotoxic; 400,000 tested, 1.4% active; further: nearly all actives have a fitted effect of over 60% in size
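Multi-concentration cytotoxicity screen in KB-3-1 cells grown in DMEM lacking phenol red with 10% FBS. After 72 h at 37 °C with compound, ATP-dependent luminescence was recorded.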
Numbers stand for hits; 0 = inactive; ? = inconclusive; - = no result shown; ! = not active in a repeat; [ ] = dose if it differs, or a comment. Compounds with a hit are over-represented: about 6.8% of the library has one in this group of screens. Unless noted, the call rests on the fitted dose curve; in most records, active means well fitted curve in the direction sought with a large enough effect; inconclusive means small, poorly fitted or top-dose-only effect, or another doubt; inactive means no such curve, though single readings can be large; an effect the other way counts as inactive or inconclusive.

SMILES	MCF10A rereplic	KB-V1 cytotox	PTAP TSG101 blk	SW480 rerep	PINK1 modulator	KB-3-1 cytotox
CCn1c(C)cc(/C=C2/SC(=O)N(C(C)C(=O)OC)C2=O)c1C (centres undefined)	?	0	0	0	0	?
CC(=O)Nc1cccc(OCc2cnc(Cl)s2)c1	0.15µM	?	0	0	0	0
Cc1ccc(C)c(N2CCN(C(=O)c3ccc(Cn4c(=S)[nH]c5ccc(N6CCOCC6)cc5c4=O)cc3)CC2)c1	5.8µM	0	0	0	0	0
CC(C)(C)OC(=O)N1CCC(c2c(C(=O)N3CCCCC3)cnn2-c2ccc(F)cc2)CC1	-	0	-	-	0	0
CC(=O)c1ccc(-c2ccc3c4c(ccc3c2)OC(CNC(=O)C(C)N2CCOCC2)C4)s1 (centres undefined)	-	-	-	-	0	-
Cc1c(Cl)cccc1NC(=O)C(C)N(c1ccccc1)S(C)(=O)=O (centres undefined)	-	0	-	-	0	0
Cc1cc(C)cc(NS(=O)(=O)c2ccc3c(c2)NC(=O)C(C)S3)c1 (centres undefined)	-	-	-	-	0	-
CCc1cc(CC)c(/C=N/NC(N)=O)c(CC)c1	0	0	0	0	0	0
COc1ccc(-n2ncc(N(C)n3cccc3)c(Cl)c2=O)cc1	0	0	0	0	0	0
O=C(COc1ccc(-n2ccnc2)cc1)Nc1cccc(F)c1	0	?	0	0	0	?
CCOc1ccccc1C(=O)N[C@H](C(=O)OCc1cc(=O)oc2cc(C)ccc12)C(C)C	0	3.26µM	0	?	0	0
CC1=CC(C)(C)n2c(O)c(N=N)c3c(C)c(C)cc1c32	23µM	?	0	?	0	0
CCN(CC1COc2ccccc2O1)C(=O)CN1C(=O)NC(C)(c2ccc(C)cc2)C1=O (centres undefined)	0	?	0	0	0	0
Cc1ccc2nc(-c3ccc(NC(=O)CSc4ccccc4)cc3)[nH]c2c1	0	0	0	0	-	0
CCOC(=O)N1CCC(NC(=O)c2ccc3c(c2)N(Cc2ccc(F)cc2)C(=O)c2ccccc2S3(=O)=O)CC1	-	-	-	-	0	-
Cc1cccc(N2CCN(CCCNC(=O)c3nnc(Cc4c(F)cccc4Cl)o3)CC2C)c1 (centres undefined)	-	0	-	-	0	0
O=S(=O)(c1cccs1)N1CCN(CCOc2ccc(Cl)cc2)CC1	0	?	0	0	0	?
COc1ccc(C2CC(=O)c3c([nH]c(C(=O)OC(C)C)c3C)C2)cc1OC (centres undefined)	0	2.6µM	0	0	0	0
COC(=O)/C(=C\Nc1ccc(Cl)cc1Cl)NC(=O)c1ccc(OC)cc1	18.4µM	4.11µM	0	6.51µM	0	5.8µM
C=CCSc1nc(-c2ccc(OC)cc2)c(C#N)c(=O)n1CC=C	21µM	0	0	0	0	0
Nc1ccc2cccnc2c1	-	?	-	-	0	?
Cc1ccnc(NC(=O)CCCOc2cc(=O)n(C)c3ccccc23)c1	15µM	8.2µM!	0	7.3µM	0	3.7µM!
c1ccc2c(c1)CCN(C1=Nc3cccc4cccc1c34)C2	8.2µM	?	0	?	?	0
COc1ccc(C(O)(CC(C)C)C(CN2CCOCC2)c2ccccc2)cc1 (centres undefined)	0	0	0	?	0	0
Cc1ccc(NC(=O)CN2C(=O)COc3ccc(S(=O)(=O)NC4CCCC4)cc32)cc1N(C)C	-	0	-	-	0	0
SMILES	MCF10A rereplic	KB-V1 cytotox	PTAP TSG101 blk	SW480 rerep	PINK1 modulator	KB-3-1 cytotox
O=[N+]([O-])c1ccc(CSc2nnc(Cc3ccccc3)n2-c2ccc(F)cc2)cc1	0	?	0	-	0	0
CCCCNS(=O)(=O)c1ccc(S(=O)(=O)N2CCC3(CC2)OCCO3)cc1	0	16.4µM	0	0	0	0
O=C(c1cnsn1)N1CCOc2ccc(C(O)C(c3ccccc3)c3ccccc3)cc2C1 (centres undefined)	-	-	-	-	0	-
COc1ccc(-c2cc(-c3ccccc3O)[nH]n2)cc1OC	?	0	0	0	0	0
Oc1c(Cl)cc(Cl)cc1/C=N/c1nc(-c2ccc(Cl)cc2)cs1	?	0	0	0	0	0
Cc1ccc(C)c(NC(=O)CSc2cn(CC(=O)N3CCCCC3)c3ccccc23)c1	-	-	-	-	0	-
CCN(C(=O)CSc1nc2n[nH]c(C)c2c(=N)n1-c1cccc(OC)c1)c1cccc(C)c1	-	?	-	-	0	?
CCN(CC)P(=O)(Nc1cccc(C(F)(F)F)c1)c1ccc(N(C)C)cc1NC(=O)c1ccco1 (centres undefined)	0.82µM	0	0	0	0	0
Cc1nn(CC(=O)Nc2ccc3c(c2)CCC3)c(C)c1[N+](=O)[O-]	0	18.4µM	0	0	0	0
Cc1ccc(NC(=O)NCCc2c(C)nn(C)c2C)c(Cl)c1	-	0	-	-	0	0
COc1ccc2[nH]cc(C(=O)CCl)c2c1	21µM	?	0	?	0	12µM
O=C(CNC(=O)c1ccco1)N=Nc1c(O)n(CCc2ccccc2)c2ccccc12	?	3.7µM	0	1.8µM	0	1.3µM
O=C(O)c1ccccc1SC1CC(=O)N(c2ccccc2)C1=O (centres undefined)	?	0	0	?	0	0
S=C(NCCc1ccccc1)N1CCN(C23CC4CC(CC(C4)C2)C3)CC1	5.8µM	?	0	?	0	0
CC(C)c1ccc(OCc2nc(-c3ccccn3)no2)c(Br)c1	15µM	0	0	0	0	0
COc1cc(OC)cc(C(=O)Nc2cc3c(cc2N2CCCC2)n(C)c(=O)c(=O)n3C)c1	-	0	-	-	0	0
CCOC(=O)C1(Cc2cccc(OC)c2)CCN(Cc2cnc(N)nc2)CC1	0	0	0	0	0	0
Cc1ccc(C)c(NC(=O)C(Sc2nncn2C)c2ccccc2)c1 (centres undefined)	0	15µM	0	0	0	0
Cc1ccc(NC(=O)C2CCN(c3nc4ccccc4[nH]3)CC2)c(C)c1	-	0	-	-	0	0
CCN(CC)c1nn2c(=O)c(C(=O)NCc3cccc(C)c3)cnc2s1	-	-	-	-	0	-
O=C(Nc1nnc(-c2ccc(F)cc2)o1)c1ccc(S(=O)(=O)N2CCOCC2)cc1	0	?	0	10µM	0	4.1µM
OCC[n+]1ccc(/C=C/c2c[nH]c3ccccc23)cc1	?	0	?	0	40µM	?
CCC1CN(CCNC(=O)c2ccc3c(c2)OCCO3)Cc2cc(OC)ccc2O1 (centres undefined)	-	-	-	-	0	-
COc1ccc(CCCC(=O)N/N=C/c2cccc(OC)c2O)cc1C	1.46µM	?	0	?	0	?
O=C(/C(=N\Nc1ccc([N+](=O)[O-])cc1)Sc1nnnn1-c1ccccc1)c1ccccc1	?	16µM	0	0	?	0
SMILES	MCF10A rereplic	KB-V1 cytotox	PTAP TSG101 blk	SW480 rerep	PINK1 modulator	KB-3-1 cytotox
Cc1nn2c(CN(C(=O)COc3ccccc3)c3ccccc3)nnc2c2ccccc12	0	4.61µM	0	0	0	?
O=C1CCCC2=C1C(c1ccccc1Cl)N=C(Nc1nc3ccccc3o1)N2 (centres undefined)	-	0	-	-	-	0
COCc1c(C(=O)N2CCN(Cc3ccc(C#N)cc3)CC2)oc2ccccc12	?	13µM	0	0	0	?
Cc1cc(C)nc(N/N=C/C2=C(N3CCOCC3)C(=C/c3ccccc3)/CC2)n1	8.2µM	2.3µM	0	16µM	0	?
Cc1ccc(C)c(-n2sc3ccc(F)cc3c2=O)c1	?	0	0	18µM	0	0
Cc1nc(C(C)N(C)Cc2nc(-c3ccc4c(c3)OCO4)no2)c(C)s1 (centres undefined)	?	0	0	3.7µM	0	0

Screens as filed in PubChem.
